High-throughput results from PubChem BioAssay.
FECH inh: blocks human mitochondrial ferrochelatase activity. P22830. calls only at 10 µM (by protocol). hit rate 3.3% among 20,000. purified FECH, Ni-mesoporphyrin absorbance 550 nm;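 active means enzyme reaction rate more than 3 SD below the solvent-only control wells on the same plate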;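 further: lower slope than DMSO wells means FECH inhibition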
Target sequence (P22830 whole entry, looked up): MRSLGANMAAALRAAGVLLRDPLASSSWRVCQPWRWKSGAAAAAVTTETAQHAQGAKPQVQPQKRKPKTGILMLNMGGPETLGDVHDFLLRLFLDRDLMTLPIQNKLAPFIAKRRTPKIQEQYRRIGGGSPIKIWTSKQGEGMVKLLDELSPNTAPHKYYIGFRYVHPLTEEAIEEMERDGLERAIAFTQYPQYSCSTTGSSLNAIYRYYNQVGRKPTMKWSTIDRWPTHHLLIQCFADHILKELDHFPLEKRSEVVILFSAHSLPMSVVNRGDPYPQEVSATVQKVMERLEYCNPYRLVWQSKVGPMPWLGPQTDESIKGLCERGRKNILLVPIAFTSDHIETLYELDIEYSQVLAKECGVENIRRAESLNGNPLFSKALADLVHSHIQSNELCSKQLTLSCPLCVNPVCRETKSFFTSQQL
Calls only; . = inactive; + = active, no number. The full list was thinned out, with hits kept by preference.

SMILES	FECH inh
CCc1ccc(Cn2c(CNS(=O)(=O)c3ccc(C)cc3)nc3cccnc32)cc1	.
CC(C)(C)CN1CC(NC(=O)Cc2ccc(O)c(Cl)c2)CC1=O (stereo not drawn)	.
O=C(CN1CCN(Cc2ccccc2Cl)S1(=O)=O)NCCC1=CCCCC1	.
Cn1c(=O)n(CCOc2ccccc2)c(=O)c2cnc(-c3cccs3)nc21	+
Cc1cc(=O)n2[nH]c(NCc3ccc(C(=O)Nc4ccc(Br)cc4)cc3)nc2n1	.
O=S1(=O)N(Cc2ccccc2Cl)CCCN1Cc1ccc(F)cc1Cl	+
CN1C(=O)C2(CCN(C(=O)COCC3CCCCO3)CC2)c2ccccc21 (stereo not drawn)	+
C=CCN(CC#Cc1ccccc1)Cc1c(C)nn(C)c1Cl	.
CCCc1c(C)nc2ncnn2c1Sc1ccc(NC(=O)Cc2ccc(OC)cc2)cc1	.
COCCn1c(CNC(=O)c2cccc(OC)c2)nc2cccnc21	.
O=C(CN1CCC(c2ccccc2)C1)N1CCc2c(nc[nH]c2=O)C1 (stereo not drawn)	.
O=S(=O)(Cc1ccccc1)NCCn1c(C(F)(F)F)nc2cccnc21	.
Cc1ccc(NC(=O)CN2CCCN(Cc3cccc(F)c3)S2(=O)=O)cc1C	.
COc1cc(NC(=O)N2CCC(n3cnc4cccnc43)CC2)cc(OC)c1OC	.
CCNC(=O)C1CCN(c2nc(C)cc(C3CCC3)n2)C1 (stereo not drawn)	.
Cn1c(=O)c(C(=O)NCc2ccc3c(c2)OCO3)nc2ccccc21	.
O=c1c2c(nc3nc(CNc4ccc(Br)cc4)[nH]n13)CCC2	+
Cc1cccc(CN2CCCN(CC(=O)Nc3cc(Cl)ccc3C)S2(=O)=O)c1	+
CCOc1ccc(C(=O)NCc2nc3cccnc3n2Cc2ccc(C)cc2)cc1	.
COc1ccc(OCC(=O)Nc2cc(C)nn2-c2ncnc3c2cnn3-c2ccc(F)cc2)cc1	.
CCOC(=O)c1[nH]c2ccccc2c1CN1CCN(c2ncc(F)cn2)CC1	+
Cc1ccc(Cl)cc1NCc1nc2nc3c(c(=O)n2[nH]1)CCC3	+
O=C(CN1CCC(Cc2cccc(C(=O)O)c2)CC1)NCc1ccccn1	.
Fc1ccc(Nc2nc(NCC3CCCO3)nc3c2cnn3-c2ccccc2)cc1 (stereo not drawn)	.
COc1ccc(NC(=O)CN2CCCN(Cc3ccc(Cl)cc3)S2(=O)=O)cc1	.
SMILES	FECH inh
Cc1ccc(C2=CC(c3c(F)cccc3Cl)n3nc(NC(=O)CCc4ccccc4)nc3N2)cc1 (stereo not drawn)	.
Cc1cc(C)c2[nH]c(C(=O)N3[C@@H]4CC[C@H]3CNC(=O)C4)c(C)c2c1	.
Cc1ccc(C2=CC(c3ccccc3Cl)n3nc(NC(=O)c4cccc(Cl)c4)nc3N2)cc1 (stereo not drawn)	+
Cc1c(Cl)cccc1NCc1nc2nc3c(c(=O)n2[nH]1)CCC3	+
Cc1ccc(NC(=O)c2nc3ccccc3n(C)c2=O)c(C)c1	.
Cc1ccccc1N1C(=O)N(Cc2ccc(C(C)(C)C)cc2)c2ccccc2S1(=O)=O	.
Cn1c(=O)c(C(=O)N2CCN(C3CCCCC3)CC2)nc2ccccc21	.
COc1ncccc1C1CC(=O)NCc2nc3sccn3c21 (stereo not drawn)	.
CC(C)Cn1c(CNS(C)(=O)=O)nc2cccnc21	+
Cc1nnnn1-c1ccc(Cc2n[nH]c(Cc3ccccc3)n2)cc1	+
CCOC(=O)C1CCN(S(=O)(=O)c2cc(N3C(=O)CCS3(=O)=O)ccc2OC)CC1	.
CCCc1nnc2sc(Cc3cc4c(cc3Cl)OCCO4)nn12	.
COc1ccc(C(=O)Nc2ccccc2SCc2cc(=O)n3c(ncn3C(C)C)n2)cc1OC	.
CCc1nc(C)sc1CNC(=O)c1sccc1NC(C)=O	.
COc1ccc(Nc2nc(NCCCOC(C)C)nc3c2cnn3-c2ccccc2)cc1	.
CC1c2cccn2CCN1C(=O)CNS(=O)(=O)c1cccs1 (stereo not drawn)	.
COc1ccccc1CNc1c(-c2ccc3c(c2)CCCC3)c(=O)c1=O	.
Cc1ccc(NC(=O)Nc2ccccc2Sc2c(C)c(C)nc3nc(-c4ccccc4)nn23)cc1F	.
CCOc1ccc(Cn2c(CNS(=O)(=O)c3ccc(C)c(C)c3)nc3cccnc32)cc1	.
Cc1ncc(C)c(NCc2cccnc2Oc2ccc(C)c(F)c2F)n1	.
O=C(O)C1(C/C=C/c2ccccc2)CCCN(c2ncccn2)C1 (stereo not drawn)	.
O=C(Nc1nc2n(n1)C(c1ccccc1Cl)C=C(c1ccccc1)N2)c1ccccc1 (stereo not drawn)	.
COc1ccc(CN2CC[C@H](CO)[C@H](O)C2)cc1Cn1cccn1	.
CC(=O)c1ccc(N2CCN(S(=O)(=O)c3cc(C(=O)N4CCCC4)cs3)CC2)cc1	+
CC(C)Cn1cncc1CNc1nc(C(C)(C)C)nc2c1cnn2C	.
SMILES	FECH inh
Cc1nc(CN2CCCC(O)(CN(C)C)CC2)sc1C (stereo not drawn)	.
COc1ccccc1-n1nc(C(C)C)nc1Cc1cc(C)no1	.
O=c1c2cc(F)ccc2ncn1CCOCCO	.
COc1ncccc1[C@@H]1C[C@H](NC(=O)c2ccccc2)C[C@H](C(C)C)O1	.
COc1ccc(C(=O)Nc2cc(C)nn2-c2ncnc3c2cnn3-c2cccc(C)c2C)cc1OC	.
CCOC(=O)c1ccccc1NC(=O)CN1CCCN(Cc2cccc(C)c2)S1(=O)=O	.
Cc1ccc(-c2nc3cccnc3n2CCNS(=O)(=O)c2c(C)cc(C)cc2C)cc1	.
CCCN(CC#Cc1ccccc1)c1nc(C)nc2oc(C)nc12	.
Cc1ccc(CN2CCN(CC(=O)Nc3cccc(Cl)c3C)S2(=O)=O)cc1	.
CCN(CCNC(=O)C1CCCN(c2ncnc3c2nc2n3CCCCC2)C1)Cc1ccccc1 (stereo not drawn)	.
CN(Cc1nc(-c2cccnc2)no1)Cc1ccc(C2CCCO2)s1 (stereo not drawn)	.
CNS(=O)(=O)c1ccc(CN2CCOC(CC3CCCCC3)C2)cc1 (stereo not drawn)	.
O=C(O)c1[nH]ncc1CN1CCN(c2nsc3ccccc23)CC1	.
Cc1ccc(-c2cc(C(=O)NCc3ccc(S(N)(=O)=O)cc3)no2)cc1	.
CC(C)=Cc1nc(C2(c3ccc(F)cc3)CCOC2)no1 (stereo not drawn)	.
CCc1cc(Sc2ccc(NC(=O)c3cc(OC)cc(OC)c3)cc2)n2ncnc2n1	.
CCCc1cc(Sc2ccc(NC(=O)c3cccc(OC)c3)cc2)n2ncnc2n1	+
COCc1nc2cccnc2n1C1CCN(S(=O)(=O)c2ccccc2)CC1	.
CC(C)CC1(CO)CCCN(C(=O)c2cccc(C#CC(C)(C)O)c2)C1 (stereo not drawn)	+
Cc1ccc(NC(=O)Nc2c(C)nc3nc(C4CC4)[nH]n3c2=O)cc1C	.
CC(C)CNS(=O)(=O)c1ccc(N2C(=O)CCS2(=O)=O)cc1	.
Cc1ccc(NC(=O)CN2CCN(Cc3ccccc3C)S2(=O)=O)cc1	.
O=C(NCc1ccccn1)c1nc[nH]c1C(=O)NCc1ccccn1	+
COc1cccc(N2CCN(S(=O)(=O)c3cc(C(=O)N4CCCC4)cs3)CC2)c1	.
CCCNC(=O)c1[nH]cnc1C(=O)NC1CCCCNC1=O (stereo not drawn)	.
O=C(Nc1nc2n(n1)C(c1ccc(Cl)cc1)C=C(c1ccccc1)N2)c1ccc(Cl)cc1 (stereo not drawn)	.
CCn1cc(S(=O)(=O)N2CC(c3cccnc3)C2)c(C)n1	.
CCn1cnc(NC(=O)NCc2ccc(Cl)cc2Cl)n1	.
CC(=O)Nc1ccc(S(=O)(=O)N2CCN(c3nc(C)cc(N4CCCCC4)n3)CC2)cc1	+
CCOC(=O)c1ccc(NC(=O)CN2CCN(Cc3ccc(F)cc3Cl)S2(=O)=O)cc1	.
